This is a sample that favours compounds with a hit; in the whole collection about 0.85% have one here.
GAA inh: qHTS Assay for Inhibitors of Human alpha-Glucosidase as a Potential Chaperone Treatment of Pompe Disease; Lysosomal alpha-glucosidase (Homo sapiens), P10253; purified human GAA, 4-MU-alpha-glucoside fluorescence; Potency, µM (top dose mostly 76.9 µM), for inactives: at the highest dose activity change, negative = inhibition, hits mostly inhibitors; 200,000 tested, 0.005% active; AID 1466, 2008;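 note: potency is the fitted concentration of half-maximal effect; plate controls were uninhibited enzyme wells for no effect and no-enzyme background for full effect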
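AC50 values come from Hill fits of compound titrations (up to 77 uM) against 4 nM human enzyme. Substrate 4-methylumbelliferyl-alpha-D-pyranoside at 400 uM, pH 5.0 citrate buffer, 20 min room temperature; fluorescence Ex 365/Em 440 after alkaline stop.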
FBPA coupling cs: qHTS Assay for Inhibitors of Fructose-1,6-bisphosphate Aldolase from Giardia Lamblia: Coupling assay counterscreen. activity change, negative = inhibition, % at 58.2 µM, hits read low. AID 2472, 2010. 290,000 tested, 0.67% active. coupling enzyme system counterscreen, AmpLite Red fluorescence; in the data active = activity change below about -30%
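First, compound is pin-transferred into glyceraldehyde-3-phosphate coupling-enzyme reagent at 57.5 uM final and held 10 min at RT. Next, substrate, coupling system and AmpLite Red are added. After 20 min RT, fluorescence (525/598 nm) is read.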
GAA glycogen: qHTS Assay for Inhibitors and Activators of Human alpha-Glucosidase Cleavage of Glycogen. Lysosomal alpha-glucosidase (Homo sapiens), P10253. 300,000 tested, 0.38% active. Potency, µM (doses to about 76.4 µM), for inactives: at the top dose activity change, negative = inhibition, most hits filed as inhibitors. recombinant GAA, glycogen substrate, Amplex Red glucose oxidase fluorescence;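 note: potency is the fitted concentration of half-maximal effect; 0% = full enzyme reaction and -100% = no-enzyme basal signal; the screen sought inhibitors and activators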
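Recombinant enzyme (4 nM final) with compounds titrated up to 77 uM and bovine liver glycogen (30 ug) in citrate pH 5.0, 0.01% Tween-20, 37 C 40 min. Released glucose detected by Amplex Red/glucose oxidase (Ex 573/Em 610); AC50 from Hill fits.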
aGlu spleen mod: qHTS Assay for Inhibitors and Activators of Human alpha-Glucosidase From Spleen Homogenate | Potency, µM (series often up to 79.9 µM), without a hit: top-dose activity change, negative = inhibition, most hits filed as inhibitors | Lysosomal alpha-glucosidase (Homo sapiens), P10253 | human spleen homogenate, 4-MU-alpha-glucoside fluorescence | 240,000 tested, 0.006% active;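 note: potency is the fitted concentration of half-maximal effect; 0% = enzyme with vehicle and -100% = no enzyme basal signal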
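Compounds were titrated against alpha-glucosidase in spleen homogenate at pH 5.0, with 1 mM 4-methylumbelliferyl substrate for 40 min at 37 C. Reactions were quenched with pH 10 NaOH/glycine and fluorescence measured.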
B2AR arrestin: qHTS assay of beta-arrestin-biased ligands of beta2-adrenergic receptor. Beta-2 adrenergic receptor (Homo sapiens), P07550. beta-arrestin recruitment to beta2AR, cell-based reporter. Potency, µM (doses to about 46.1 µM), without a hit: at the highest dose activation, actives largely listed as activators. 330,000 tested, 0.02% active. AID 492947, 2010;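 note: potency is the fitted concentration of half-maximal effect; 0% = DMSO controls and full agonism = EC100 isoproterenol or metaproterenol; nearly all actives have a fitted effect of over 65% in size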
Target sequence (P07550 whole entry, looked up): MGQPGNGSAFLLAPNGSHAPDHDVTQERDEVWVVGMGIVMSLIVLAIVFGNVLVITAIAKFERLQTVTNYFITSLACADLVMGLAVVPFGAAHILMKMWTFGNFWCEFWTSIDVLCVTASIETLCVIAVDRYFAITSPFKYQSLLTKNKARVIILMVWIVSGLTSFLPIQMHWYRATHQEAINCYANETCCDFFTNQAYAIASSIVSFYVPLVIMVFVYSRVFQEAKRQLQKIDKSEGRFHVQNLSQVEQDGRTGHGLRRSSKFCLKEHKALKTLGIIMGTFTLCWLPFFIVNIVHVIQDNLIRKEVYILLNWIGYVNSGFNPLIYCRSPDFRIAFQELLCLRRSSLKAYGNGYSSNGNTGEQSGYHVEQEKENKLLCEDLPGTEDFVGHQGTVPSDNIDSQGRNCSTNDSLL
* marks the source's active call; other numbers are inactive results; ? = inconclusive; · = not tested or not shown; ! = a repeat was not active; [ ] = another dose, or the depositor's remark. Unless noted, calls come from the whole dose curve; as a rule, active = well fitted curve in the direction sought with a large enough effect; inconclusive = small, poorly fitted or top-dose-only effect, or another doubt; inactive = no such curve, though single readings can be large; an effect the other way counts as inactive or inconclusive. Unless noted, % is set by controls: 0 for no effect and ±100 for the full control effect.

SMILES	GAA inh	FBPA coupling cs	GAA glycogen	aGlu spleen mod	B2AR arrestin
COc1ccc(/C=C/c2ccccc2)cc1C1C2C=CCCC2(C)C(=O)N1Cc1ccccc1 (configuration not stated)	·	0	·	-11%	·
COc1ccc([C@H](C)NC[C@H](O)c2ccc(O)c(NC=O)c2)cc1	4%	0	-2%	0%	18µM*
CCOCc1cnc(C)nc1NCC(=O)c1c(C)[nH]c2ccc(OC)cc12	-1%	-49*	-4%	-2%	0%
COc1ccc(OC)c(C(=O)CSc2nc3cccnc3n2C)c1	6%	-40*	1%	-16%	0%
Cc1ccc(CN2C(=O)c3oc4ccc(C)cc4c(=O)c3C2c2ccc(O)cc2)cc1 (configuration not stated)	·	·	6%[76.3 µM]	·	·
CO/N=C(\C)CCN1CCCCc2nc(C)c(C)cc21	·	-14	·	-8%[17.4 µM]	·
Cc1ccc(O)c(NC(=O)c2ccco2)c1	-2%	0	?	-1%	0%
O=c1[nH][nH]c2c(N=Cc3ccccc3O)ccc(F)c12	0%	-34*	-14%	7%	0%
COc1ccc2c(c1OC)C(=O)O[C@H]2C1c2c(cc3c(c2OC)OCO3)CCN1C (some centres not stated)	·	-2	·	5%	·
CC(=Nc1ccccc1N)c1c(C)cc(=O)n(O)c1O	·	-30*!	·	8%	·
COc1cccc(/C=N/NC(=O)c2c(C)nc3ccc(Br)cn23)c1	9%	-33*	-13%	-7%	4%
O=C(O)c1ccc(/C=N/n2cc(-c3ccccc3)[nH]c2=S)cc1	·	3	28µM*	-1%	0%
S=C(NCCc1ccccc1)Nc1cccc2cnccc12	-10%	-36*	-10%	2%	0%
CCNc1ncc2nc(-c3cccc(C#N)c3)c(=O)n(Cc3cccc(OC)c3)c2n1	·	2	·	6%	·
CCCNC(=S)Nc1ccc2nc(-c3ccccn3)c(-c3ccccn3)nc2c1	?	-54*	-5%	-2%	1%
N#Cc1c(-c2ccncc2)c2c([nH]c1=S)CCCC2	2%	-36*	-20%	-6%	0%
[O-]/C(=C(\C(=S)Nc1cccc2ccccc12)[n+]1ccccc1)c1ccc(Cl)s1	-3%	-39*	-9%	-1%	-1%
COc1ccc(Cl)cc1-c1ccc(C(=O)O)s1	·	15	·	-8%[119 µM]	·
CC1CN(C2=Nc3cccc4cccc2c34)CC(C)O1 (configuration not stated)	-15%	-46*	9%	-4%	0%
COCCN1C=C2C(=O)C(C)(OC(=O)CCC(=O)OC)C(=O)C=C2C=C1C1CC1 (configuration not stated)	·	-45*	7%	4%[17.4 µM]	0%
COC1=C(Nc2ccc(C)cc2)C(=O)c2ccccc2C1=O	-3%	-32*	-7%	3%	7%
CCCCCCCCCCCCC/C=C/[C@@H](O)[C@H](COP(=O)([O-])OCC[N+](C)(C)C)NC(=O)CCCCCCCCCCCCCCCCC	·	5	·	6%	·
COc1cc(Cl)ccc1NC(=O)COc1ccccc1C(=O)N1CCN(c2ccc(O)cc2)CC1	1%	-7	18µM*	0%	0%
CCOc1ccc(C2C3=C(CCCC3=O)Nc3ccc4ncccc4c32)cc1 (configuration not stated)	·	-2	-7%	0%	12%
CN1N=C(C(F)(F)F)CC1=O	2%	0	-2%	0%	0%
O=C(OCC(=O)C12CC3CC(CC(C3)C1)C2)c1ccc(O)cc1	·	·	·	·	0%
OCCCNC(=S)Nc1ccc(Nc2ccccc2)cc1	-8%	3	14µM*	1%	0%
O=C(O)c1cc(O)c2c(c1)[C@@H]([C@H]1c3cc(C(=O)O)cc(O)c3C(=O)c3c(O[C@@H]4O[C@H](CO)[C@@H](O)[C@H](O)[C@H]4O)cccc31)c1cccc(O[C@@H]3O[C@H](CO)[C@@H](O)[C@H](O)[C@H]3O)c1C2=O	·	·	·	·	-1%
COc1cc(/C=N/N=C(\N)c2nonc2N)ccc1O	-12%	3	32µM*	-5%	0%

Screening data deposited in PubChem by National Center for Advancing Translational Sciences (NCATS).
